Reference: the supplement of paper PMC3334620
Over roughly 33,000 sequences, “E-score (-0.5 to 0.5)” has its median near -0.054; the highest 2% begin near 0.35. What follows is part of a selection rich in the highest values, with near analogues and random picks from the rest.

What follows are sequences tested against T1, Stb5 (UniProt P38699) (assay: PBM E-score (8-mer binding enrichment) (E-score (-0.5 to 0.5)); higher = stronger / more preferred TF binding). Settings: protein concentration: 200 nM; construct: GST-full length.
T1 sequence: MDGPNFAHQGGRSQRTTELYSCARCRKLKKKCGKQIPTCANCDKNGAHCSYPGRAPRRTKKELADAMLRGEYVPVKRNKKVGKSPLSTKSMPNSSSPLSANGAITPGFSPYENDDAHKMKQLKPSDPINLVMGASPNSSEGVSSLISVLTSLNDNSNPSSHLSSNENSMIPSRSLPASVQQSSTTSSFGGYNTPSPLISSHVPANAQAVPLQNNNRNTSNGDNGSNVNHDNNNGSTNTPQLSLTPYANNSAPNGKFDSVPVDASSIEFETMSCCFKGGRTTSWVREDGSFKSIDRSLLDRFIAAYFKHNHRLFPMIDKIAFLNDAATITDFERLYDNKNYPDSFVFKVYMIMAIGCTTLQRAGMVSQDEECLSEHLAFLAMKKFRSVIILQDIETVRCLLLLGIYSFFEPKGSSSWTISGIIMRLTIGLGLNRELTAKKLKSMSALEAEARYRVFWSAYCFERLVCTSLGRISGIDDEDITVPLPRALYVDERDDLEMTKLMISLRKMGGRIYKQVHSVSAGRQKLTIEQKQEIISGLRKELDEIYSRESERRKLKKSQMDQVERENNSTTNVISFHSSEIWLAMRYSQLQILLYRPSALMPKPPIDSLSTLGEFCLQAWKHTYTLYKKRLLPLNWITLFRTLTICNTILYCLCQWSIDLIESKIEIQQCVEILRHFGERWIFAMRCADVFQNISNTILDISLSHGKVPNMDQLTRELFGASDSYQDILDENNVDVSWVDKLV
In short: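 Each ungapped eight-base word and its reverse complement, pooled, received an E-score from the Universal PBM Analysis Suite. Underlying scans, normalised with masliner, recorded fluorescent anti-GST bound to GST-tagged yeast transcription factors. These were applied at about 100-200 nM to universal all-10-mer Agilent arrays double-stranded by primer extension.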

Sequence | PBM E-score
GCCGACCC | 0.267
CGGGTCTC | 0.151
GAGTCTGA | -0.308
CCTGCTAG | -0.0487
CGCGGTGA | 0.359
AAAAACCC | 0.226
AGAGACGG | 0.0766
ACACGGTA | 0.144
AAAGCTCG | -0.16
CCGACCGA | 0.314
GTAACTAC | 0.109
CGGTTATA | 0.37
AGTGATAC | -0.128
AAACCGCC | 0.302
GGACGGGA | 0.1
TGACGTCA | 0.158
CTTCCCGA | 0.0298
AATCACCG | 0.441
CGGGGATA | 0.478
AGGCCGCC | 0.324
CGCCGGCG | 0.428
AGGTATTA | 0.212

Sequence | PBM E-score
CTCCGTTA | 0.299
GAGCAAGC | -0.168
GAGCCGAC | 0.201
AACGGTGA | 0.355
CCATGGCA | -0.0516
ACCGCCAC | 0.316
TCTGGGCA | 0.115
ACGATCGG | 0.298
GAAAGGCA | 0.126
CTGCATCA | -0.327
AAATCCGC | 0.354
AACCGCAA | 0.12
ACGAGCGT | -0.163
CGGCTTTA | 0.439
AGGCTCTC | -0.369
CTAATCCA | -0.106
CCCAGGAA | -0.286
ACCGGTAC | 0.397
AAGGACGG | 0.162
CCAGCAGC | -0.12
CCTCCGCG | 0.157
ATCTGGTC | -0.153

Sequence | PBM E-score
ATAACGAG | -0.103
ACGGCACT | 0.427
CGGGGCTA | 0.454
GGCCGCTA | 0.299
CGCGTCAC | -0.194
ATGTCCTG | -0.0717
AATACTCC | 0.173
TAGCGGCA | 0.372
GAATCCGC | 0.0516
CGGGGGTA | 0.451
ATTATACC | 0.362
TAACTCTA | -0.0643
CATACTGG | -0.062
GGAAAGCA | 0.024
AAAAGCAT | -0.0942
GCACAGAC | 0.0491
GGGACTAA | 0.246
ACCCGCCG | 0.318
GGTGCTAA | 0.358
ATCGGTGA | 0.366
GTCGGAAC | 0.315
CTAAAAGC | 0.0851

Sequence | PBM E-score
AAACCCCG | 0.476
AAGGCTTG | -0.305
CCCTCCGA | 0.0129
ACAGCCCC | -0.0495
CCGCGGTC | 0.32
AGCCCGAG | 0.05
ATGTGGTC | -0.168
ATCCAAAT | -0.103
AACGGAGT | 0.378
ACCAAACG | 0.0282
AGCCCAAA | 0.106
AGGGGTAA | -0.249
GAACTGCC | -0.118
AGGGCTCA | -0.23
AGCGGGGC | 0.356
GGGCCTAC | 0.066
ACGGTACC | 0.283
AGGCGCCA | 0.041
GTCTTTTA | -0.0581
AGTCGGGA | 0.287
